Experimental data as given in PubChem BioAssay AID1159580 (chemical genetic matrix, 2015).
Screen size: about 5,500 compounds; about 2,000 (36%) were called active. Inconclusive results (about 18%) are left out. Rule as the data show it: active = normalized growth mostly below about 0.91 (no sharp cut-off); inconclusive = no clear call, values can overlap the other calls; inactive = mostly above about 0.92. Some of the results follow.

Experiment: chemical genetic growth profiling, strain panel (AID 1159580);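 also: tested at 20 µM; growth read once vehicle control cultures reached saturation at 30 °C; 1 = growth at the plate median or of vehicle wells; lower values mean less growth of the strain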
Settings: growth OD

Measured: normalized growth

COc1cc([C@H]2Oc3cc([C@H]4Oc5cc(O)cc(O)c5C(=O)[C@@H]4O)ccc3O[C@@H]2CO)ccc1O
inactive: S. cerevisiae deletion strains, locus YJR075W, strain HOC1, active compounds read low 0.999 | S. cerevisiae deletion strains, locus YKL009W, strain mrt4, active compounds read low 0.984 | S. cerevisiae deletion strains, locus YKL068W, active compounds read low 0.981 | S. cerevisiae deletion strains, locus YKL085W, strain MDH1 (second series), active compounds read low 1.02 | S. cerevisiae deletion strains, locus YKL085W, strain MDH1, active compounds read low 1.02 | S. cerevisiae deletion strains, locus YKL160W, strain elf1, active compounds read low 1.01 | S. cerevisiae deletion strains, locus YKL190W, strain CNB1, active compounds read low 0.989 | S. cerevisiae deletion strains, locus YKR001C, strain vps1, active compounds read low 0.961 | S. cerevisiae deletion strains, locus YKR026C, strain gcn3, active compounds read low 1.01 | S. cerevisiae deletion strains, locus YKR091W, strain srl3, active compounds read low 1.01 | S. cerevisiae deletion strains, locus YLL001W, strain dnm1, active compounds read low 1.01 | S. cerevisiae deletion strains, locus YLL026W, active compounds read low 1.01 | S. cerevisiae deletion strains, locus YLL041C, strain sdh2, active compounds read low 1.01 | S. cerevisiae deletion strains, locus YLR027C, strain aat2, active compounds read low 1.02 | S. cerevisiae deletion strains, locus YLR039C, strain RIC1, active compounds read low 0.945 | S. cerevisiae deletion strains, locus YLR058C, strain SHM2, active compounds read low 0.998 | S. cerevisiae deletion strains, locus YLR102C, strain apc9, active compounds read low 0.979 | S. cerevisiae deletion strains, locus YLR113W, strain HOG1, active compounds read low 0.986 | S. cerevisiae deletion strains, locus YLR221C, strain rsa3, active compounds read low 0.988 | S. cerevisiae deletion strains, locus YLR258W, strain gsy2, active compounds read low 1 | S. cerevisiae deletion strains, locus YLR262C, strain YPT6 (second series), active compounds read low 1.03 | S. cerevisiae deletion strains, locus YLR262C, strain YPT6, active compounds read low 0.953 | S. cerevisiae deletion strains, locus YLR268W, strain sec22, active compounds read low 0.965 | S. cerevisiae deletion strains, locus YLR320W, strain mms22, active compounds read low 0.991 | S. cerevisiae deletion strains, locus YLR330W, strain CHS5, active compounds read low 1 | S. cerevisiae deletion strains, locus YLR342W, strain FKS1 (second series), active compounds read low 1.01 | S. cerevisiae deletion strains, locus YLR342W, strain FKS1, active compounds read low 1.01 | S. cerevisiae deletion strains, locus YLR357W, strain rsc2, active compounds read low 1.03 | S. cerevisiae deletion strains, locus YLR370C, strain arc18, active compounds read low 1 | S. cerevisiae deletion strains, locus YLR371W, strain rom2, active compounds read low 0.971 | S. cerevisiae deletion strains, locus YLR384C, strain iki3, active compounds read low 1.02 | S. cerevisiae deletion strains, locus YLR418C, strain cdc73, active compounds read low 0.978 | S. cerevisiae deletion strains, locus YML016C, strain PPZ1, active compounds read low 1.01 | S. cerevisiae deletion strains, locus YML032C, strain rad52, active compounds read low 0.945 | S. cerevisiae deletion strains, locus YML120C, strain ndi1, active compounds read low 1.01 | S. cerevisiae deletion strains, locus YML124C, strain tub3, active compounds read low 0.986 | S. cerevisiae deletion strains, locus YMR058W, strain fet3, active compounds read low 0.998 | S. cerevisiae deletion strains, locus YMR078C, strain ctf18, active compounds read low 0.979 | S. cerevisiae deletion strains, locus YMR125W, strain sto1, active compounds read low 1.03 | S. cerevisiae deletion strains, locus YMR129W, active compounds read low 1.01 | S. cerevisiae deletion strains, locus YMR205C, strain PFK2, active compounds read low 1.01 | S. cerevisiae deletion strains, locus YMR223W, strain ubp8, active compounds read low 0.958 | S. cerevisiae deletion strains, locus YMR231W, strain pep5, active compounds read low 1.01 | S. cerevisiae deletion strains, locus YMR263W, strain SAP30, active compounds read low 0.998 | S. cerevisiae deletion strains, locus YMR307W, strain GAS1, active compounds read low 0.905 | S. cerevisiae deletion strains, locus YNL067W, strain RPL9B, active compounds read low 0.994 | S. cerevisiae deletion strains, locus YNL071W, strain lat1, active compounds read low 0.995 | S. cerevisiae deletion strains, locus YNL128W, strain TEP1, active compounds read low 0.993 | S. cerevisiae deletion strains, locus YNL153C, strain GIM3, active compounds read low 1 | S. cerevisiae deletion strains, locus YNL183C, strain NPR1, active compounds read low 0.932 | S. cerevisiae deletion strains, locus YNL209W, strain ssb2, active compounds read low 1.01 | S. cerevisiae deletion strains, locus YNL233W, strain BNI4, active compounds read low 0.997 | S. cerevisiae deletion strains, locus YNL248C, strain rpa49, active compounds read low 1.01 | S. cerevisiae deletion strains, locus YNL250W, strain rad50, active compounds read low 0.975 | S. cerevisiae deletion strains, locus YNL271C, strain bni1, active compounds read low 0.969 | S. cerevisiae deletion strains, locus YNL298W, strain CLA4, active compounds read low 0.965 | S. cerevisiae deletion strains, locus YNL307C, strain MCK1, active compounds read low 0.969 | S. cerevisiae deletion strains, locus YNL322C, strain KRE1 (second series), active compounds read low 1.01 | S. cerevisiae deletion strains, locus YNL322C, strain KRE1, active compounds read low 0.993 | S. cerevisiae deletion strains, locus YNR049C, strain mso1, active compounds read low 1.01 | S. cerevisiae deletion strains, locus YNR052C, strain pop2, active compounds read low 0.979 | S. cerevisiae deletion strains, locus YOL006C, strain TOP1, active compounds read low 0.969 | S. cerevisiae deletion strains, locus YOL012C, strain htz1 0.746 | S. cerevisiae deletion strains, locus YOL147C, strain pex11, active compounds read low 0.973 | S. cerevisiae deletion strains, locus YOR001W, strain rrp6, active compounds read low 1.01 | S. cerevisiae deletion strains, locus YOR061W, strain CKA2, active compounds read low 1 | S. cerevisiae deletion strains, locus YOR069W, strain VPS5, active compounds read low 1.01 | S. cerevisiae deletion strains, locus YOR070C, strain gyp1, active compounds read low 1.01 | S. cerevisiae deletion strains, locus YOR080W, strain dia2, active compounds read low 1.02 | S. cerevisiae deletion strains, locus YOR083W, strain WHI5, active compounds read low 1.01 | S. cerevisiae deletion strains, locus YOR106W, strain vam3, active compounds read low 1.01 | S. cerevisiae deletion strains, locus YOR136W, strain idh2, active compounds read low 0.973 | S. cerevisiae deletion strains, locus YOR144C, strain elg1, active compounds read low 0.96 | S. cerevisiae deletion strains, locus YOR184W, strain ser1, active compounds read low 0.947 | S. cerevisiae deletion strains, locus YOR231W, strain MKK1, active compounds read low 1.02 | S. cerevisiae deletion strains, locus YOR265W, strain rbl2, active compounds read low 1.01 | S. cerevisiae deletion strains, locus YOR270C, strain vph1, active compounds read low 0.961 | S. cerevisiae deletion strains, locus YOR290C, strain snf2, active compounds read low 0.996 | S. cerevisiae deletion strains, locus YOR316C, strain cot1, active compounds read low 0.985 | S. cerevisiae deletion strains, locus YPL051W, strain arl3, active compounds read low 1 | S. cerevisiae deletion strains, locus YPL055C, strain LGE1, active compounds read low 0.995 | S. cerevisiae deletion strains, locus YPL078C, strain atp4, active compounds read low 1.02 | S. cerevisiae deletion strains, locus YPL106C, strain sse1, active compounds read low 0.994 | S. cerevisiae deletion strains, locus YPL240C, strain hsp82, active compounds read low 1.01 | S. cerevisiae deletion strains, locus YPL241C, strain CIN2, active compounds read low 0.975 | S. cerevisiae deletion strains, locus YPL256C, strain CLN2, active compounds read low 1.01 | S. cerevisiae deletion strains, locus YPR119W, strain clb2, active compounds read low 0.993 | S. cerevisiae deletion strains, locus YPR141C, strain kar3, active compounds read low 0.985 | S. cerevisiae deletion strains, locus YPR163C, strain tif3, active compounds read low 0.973 | S. cerevisiae deletion strains, locus YPR167C, strain met16, active compounds read low 0.996 | S. cerevisiae deletion strains, strain wtn01, active compounds read low 0.987 | S. cerevisiae strains, strain wild type, active compounds read low 1
